A short description of experiment [1]: A549 cell viability effects, profiling panel, calcein-AM fluorescence, 48 h, basal (AID 1162). As to conditions: higher = more signal.
Experiment [2] is described as follows: adipocyte viability effects, profiling panel, cell-based, 3T3-L1 adipocytes, calcein-AM fluorescence, 48 h, basal (AID 1163). Conditions: 3T3-L1 adipocytes viability, higher = more signal.
Experiment [3] in a line: HepG2 cell viability effects, profiling panel, calcein-AM fluorescence, 48 h, basal (AID 1164). As to conditions: higher = more signal.
The nature of experiment [4]: MM1S cell viability effects, profiling panel, calcein-AM fluorescence, 48 h, basal (AID 1165).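 Further: viability of MM1S multiple myeloma cells under basal unstimulated conditions.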 Conditions: higher = more signal.
Experiment [5] can be described thus: basal RPMI8226 viability, no added stimulus, profiling panel, cell-based, calcein-AM fluorescence, 48 h, PK04 Diversity Set (AID 1166).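 Further: cells grown under basal conditions without added stimulus.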 Conditions: RPMI8226 myeloma viability, higher = more signal.
Experiment [6] can be described thus: basal HepG2 mitochondrial membrane potential changes, profiling panel, cell-based, JC-1 fluorescence, 24 h, 100 nL compound (AID 1167). As to conditions: higher = more signal.
The nature of experiment [7]: basal 3T3-L1 adipocyte mitochondrial potential changes, profiling panel, cell-based, JC-1 fluorescence, 3T3-L1 adipocytes, 24 h, 100 nL compound (AID 1168). As to conditions: JC-1 mitochondrial fluorescence, higher = more signal, called active from +8 up or from −8 down.
Experiment [8] in a line: basal RPMI8226 mitochondrial membrane potential changes, profiling panel, cell-based, JC-1 fluorescence, 24 h, 100 nL compound (AID 1169). As to conditions: RPMI8226 myeloma, JC-1 mitochondrial potential fluorescence, higher = more signal.
A short description of experiment [9]: basal MM1S mitochondrial membrane potential changes, profiling panel, cell-based, JC-1 fluorescence, 24 h, 100 nL compound (AID 1170). As to conditions: higher = more signal.
Experiment [10] can be described thus: A549 lung cancer cell viability effects, profiling panel, resazurin fluorescence, 24 h, PK04 Diversity Set (AID 1171). As to conditions: higher = more signal, called active from +8 up or from −8 down.

Active and inactive are the calls of the source.
Further: test concentration not given here.

Turning to `CN1C(=O)C2C=CC(C(O)c3cc(C(F)(F)F)cc(C(F)(F)F)c3)N(NC(=O)OC(C)(C)C)C2C1=O` (stereo not given), the z-score was -1.29 in experiment [1]; -0.122 in [2]; -0.938 in [3]; 0.319 in experiment [4]; -1.06 in experiment [5]; -1.28 in [6]. Also, the z-score in experiment [7] is 1.03 (inactive); in [8], 0.191; in [9] it was 0.546; in experiment [10] it was 1.14 (inactive).
With `CC1CC/C=C\[C@H]2OC34C=CCN(C(C)(C)C)C(=O)[C@H]3N(C(CO)C(C)C)C(=O)[C@@H]4C2C(=O)O1` (stereo not given in full), the z-score in experiment [1] is 0.0643; in experiment [2] it was 0.385; in experiment [3], -0.554; in [4], 1.61; in experiment [5] it was 0.136; in [6], -0.976. Further, the z-score in experiment [7] is -0.295 (inactive); in experiment [8], -0.622; in [9], -0.516; in experiment [10], -0.266 (inactive).
For the compound `[N-]=[N+]=NCc1ccccc1[C@H]1OC(c2ccc(OCCCO)cc2)=N[C@@]1(CCS(=O)(=O)c1ccccc1)C(=O)NCc1ccccc1`, the z-score in [1] was 2.47; in [2], -0.0706; in experiment [3] it was 1.35; in experiment [4], -0.65; in experiment [5] it was 0.414; in [6], -0.627. Besides, the z-score was -0.0258 (inactive) in experiment [7], -1.02 in [8], -0.531 in experiment [9] and 1.73 (inactive) in experiment [10].
On to `COCC(=C=CC[C@@H](O)c1ccc(OCCO)cc1)CCO`, for which the z-score is 1.46 in experiment [1]; 0.376 in [2]; 0.875 in experiment [3]; 0.676 in experiment [4]; 0.786 in experiment [5]; 1.32 in [6]. Besides, the z-score in experiment [7] was 0.87 (inactive); in experiment [8], -0.756; in experiment [9], -1.1; in [10], 1.12 (inactive).
`CC(C)C[C@@H]1NC(=O)CNC(=O)[C@@]23C(=O)N[C@@H](Cc4ccccc4)C2[C@H](C)[C@@]2(C)O[C@H]2C3/C=C/C/C=C\CNC1=O` (stereo not given in full): the z-score is -0.692 in experiment [1]; 0.404 in [2]; -0.262 in experiment [3]; 0.0565 in experiment [4]; -0.939 in [5]; -0.513 in [6]. The z-score in experiment [7] was 0.00154 (inactive); in experiment [8] it was -0.385; in experiment [9], -0.181; in experiment [10] it was 0.547 (inactive).
Consider `COCCOC(=O)N1C(=O)[C@@]2(c3cc(C#CCC(C(=O)OC)C(=O)OC)ccc31)[C@H](C(=O)NC[C@H](O)c1ccccc1)[C@H]1C(=O)O[C@H](c3ccccc3)[C@H](c3ccccc3)N1[C@@H]2c1ccc(OCCO)cc1`, for which the z-score in [1] is -0.248; in [2], 0.951; in experiment [3], 0.583; in [4] it was 0.152; in [5], -1.87; in [6] it was -0.684. Also, the z-score in [7] is 0.407 (inactive); in experiment [8] it was -0.854; in [9], -0.724; in experiment [10], -0.873 (inactive).
On to `COCCOC(=O)N1C(=O)[C@@]2(c3cc(C#CCCO)ccc31)[C@H](C(=O)N1CCCCCCC1)[C@H]1C(=O)O[C@H](c3ccccc3)[C@H](c3ccccc3)N1[C@@H]2c1ccccc1OCCO`, for which the z-score is 0.862 in experiment [1]; 1.45 in experiment [2]; 0.566 in [3]; -2.12 in experiment [4]; -1.62 in experiment [5]; -0.292 in [6]. Further, the z-score in experiment [7] is -0.0643 (inactive); in experiment [8], -0.815; in [9], -0.513; in [10], 1 (inactive).
Regarding `CC(C)c1ccc(NN2C(C(O)Cc3ccccc3)C=CC3C(=O)N(c4ccccc4)C(=O)C32)cc1` (stereo not given), the z-score in experiment [1] was -0.989; in [2], -0.482; in experiment [3], 0.526; in experiment [4], -1.06; in [5], -0.434; in [6], -2. For the same compound, the z-score was -0.864 (inactive) in [7], 0.411 in [8], 1.51 in experiment [9] and -0.63 (inactive) in [10].
Consider `C[C@@H]1ON(c2ccc(I)cc2)[C@H](c2ccc(OC(=O)OC(C)(C)C)cc2)[C@H]1C(=O)N1C(=O)OC[C@H]1Cc1ccccc1`, for which the z-score in [1] was 0.0132; in [2] it was 1.06; in [3], 1.61; in experiment [4] it was -0.234; in [5], 0.351; in experiment [6], 0.144. The z-score in [7] is 0.498 (inactive); in experiment [8] it was -0.366; in experiment [9], -1.81; in experiment [10], 1.33 (inactive).
In the case of `O=C1N(CCS(=O)(=O)c2ccccc2)Cc2ccccc2[C@@H]2OC(c3ccc(OCCCO)cc3)=N[C@]12CCS(=O)(=O)c1ccccc1`, the z-score is 1.35 in [1]; 0.859 in experiment [2]; 0.345 in [3]; -0.635 in experiment [4]; -1 in [5]; -1.65 in experiment [6]. The z-score in experiment [7] is 1.72 (inactive); in experiment [8], -0.933; in experiment [9] it was -1.01; in experiment [10], 0.409 (inactive).
Regarding `CCOC(=O)C[C@H]1[C@H](OC(=O)c2ccc(-c3ccccc3)cc2)[C@@H](NC(=O)CC(C)C)c2cc(OCCCO)ccc2N1C(=O)c1ccccc1`, the z-score in [1] was -0.426; in experiment [2] it was -0.257; in experiment [3], -0.0915; in experiment [4] it was -1.17; in experiment [5], -0.672; in [6], 1.32. For the same compound, the z-score in experiment [7] was -0.679 (inactive); in experiment [8], 0.983; in [9], 0.33; in experiment [10], -0.719 (inactive).
Regarding `COC(=O)C(CC#Cc1ccc2c(c1)[C@]1(C(=O)N2)[C@H](C(=O)Nc2nc3ccccc3s2)[C@H]2C(=O)O[C@H](c3ccccc3)[C@H](c3ccccc3)N2[C@@H]1c1ccc(OCCO)cc1)C(=O)OC`, the z-score is 0.686 in experiment [1]; 1.18 in [2]; 1.64 in [3]; -0.82 in experiment [4]; -1.97 in [5]; -3.2 in experiment [6]. Besides, the z-score in [7] is 1.59 (inactive); in experiment [8] it was -1; in [9], -0.693; in experiment [10] it was 0.0002 (inactive).
`NC(=O)NCC#Cc1ccc2c(c1)[C@]1(C(=O)N2)[C@H](C(=O)N2CCN(c3ncccn3)CC2)[C@H]2C(=O)O[C@H](c3ccccc3)[C@H](c3ccccc3)N2[C@@H]1c1ccc(OCCO)cc1`: the z-score in [1] is 0.0404; in [2] it was -0.33; in [3] it was -1.12; in experiment [4] it was -0.444; in [5], 0.86; in experiment [6], -1.95. For the same compound, the z-score in experiment [7] was 1.54 (inactive); in experiment [8], -0.504; in [9], -0.445; in [10], 0.75 (inactive).
For the compound `NCCCCCNC(=O)[C@@H]1C[C@@H]2C(=O)N3CCC[C@H]3C(=O)N2[C@@H]1c1ccc(O)cc1`, the z-score in experiment [1] is 0.389; in experiment [2], 0.485; in experiment [3], 0.2; in experiment [4] it was -0.42; in experiment [5], 0.209; in experiment [6] it was -0.0437. Further, the z-score is -0.645 (inactive) in [7], -0.175 in experiment [8], 0.73 in experiment [9] and -0.234 (inactive) in [10].

The values are drawn from PubChem BioAssay.
